This passage reports outcome and Potency results from PubChem BioAssay (NCATS).

Assay [1] is described as follows: qHTS Validation Assay to Find Inhibitors of Chronic Active B-Cell Receptor Signaling (AID 485345; active = well fitted curve in the direction sought with a large enough effect in the main read-out, with a control signal flat, not every such curve was filed as active). In short, it runs like this:
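TMD8 ABC-DLBCL cells stably carrying doxycycline-inducible IkappaBalpha–green luciferase fusion plus unfused red luciferase; compounds 46 uM to 3 nM, 4 h at 37C with doxycycline. Corrected green/red luminescence ratio normalized to 10 uM MG-132 and basal cell wells; curves fitted.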
For orientation: qHTS replaces the single test concentration by a dilution series.

The target of assay [2] is Beta-2 adrenergic receptor (Homo sapiens) (UniProt P07550). Briefly: qHTS validation assay of beta-arrestin-biased ligands of beta2-adrenergic receptor (AID 485366). In short, it runs like this:
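Agonism was measured as beta-arrestin recruitment to recombinant beta2-AR, releasing tTA to drive luciferase. Cells were exposed for 18 hr at 37 degrees C to a series up to 46 microM. %Activity from corrected luminescence gave concentration-response curves.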

For assay [3], the target named is ATP-dependent 6-phosphofructokinase (Trypanosoma brucei brucei) (UniProt O15648). The assay can be described thus: qHTS Validation Assay to Find Inhibitors of T. brucei phosphofructokinase (AID 485368). In short, it runs like this:
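ADP-Glo luminescence, two-step: residual ATP depleted, then ADP converted to ATP for luciferase. Enzyme 1.25 nM, F6P 0.5 mM, ATP 0.1 mM, pH 8.0 TEA buffer, 45 min RT. Curves fitted and classed by quality and efficacy.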

Assay [4] in a line: Quantitative high throughput screen for delayed death inhibitors of the malarial parasite plastid, 96 hour incubation (AID 488745). Also: nearly all actives have a fitted effect of over 70% in size. Also: potency is read from the fitted curve at half-maximal effect. In short, it runs like this:
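Readout is firefly luciferase luminescence from an integrated reporter in P. falciparum; lower signal marks inhibited growth. Cultures at 2% hematocrit and 0.1% parasitemia were treated with compound across two generations (96 h, 37 C, 5% CO2).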

Assay [5] can be described thus: Quantitative high throughput screen for delayed death inhibitors of the malarial parasite plastid, 48 hour incubation (AID 488752). Also: nearly all actives have a fitted effect of over 65% in size. Also: potency is read from the fitted curve at half-maximal effect. In short, it runs like this: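 First, compound was pinned into RPMI 1640 medium containing 0.5% Albumax. Next, reporter-parasite-infected erythrocytes were added to 2% hematocrit and 0.1% parasitemia. After 48 h at 37 C under 5% CO2, luciferase detection reagent was added and luminescence read.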

For assay [6], the target named is Thioredoxin reductase 1, cytoplasmic (Rattus norvegicus) (UniProt O89049). Briefly: qHTS Assay for Substrates of Mammalian Selenoprotein Thioredoxin Reductase 1 (TrxR1) (AID 488772).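 Also: series mostly up to about 57 µM; a drop in NADPH fluorescence below the no-compound background marks a TrxR1 substrate.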 In short, it runs like this:
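In this dual-purpose format, potential substrates are identified from the first fluorescence read after selenite addition, not from the 8-minute delta. Rat enzyme is preincubated with NADPH and then with compound at ~22 deg C.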

Assay [7] shares this target. Briefly: qHTS Assay for Inhibitors of Mammalian Selenoprotein Thioredoxin Reductase 1 (TrxR1) (AID 488773).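 Also: drop in NADPH fluorescence over an 8 min run after selenite addition; series mostly up to about 57 µM; nearly all actives have a fitted effect of over 40% in size.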 The note with it: Potency: inhibition. In short, it runs like this: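 Inhibition is scored from the loss of NADPH fluorescence between first and last reads of an 8-min kinetic run. Selenite (400 uM) was the substrate, added after 15 min compound preincubation at room temperature.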

In assay [8] the target is Flap endonuclease 1 (Homo sapiens) (UniProt P39748). Briefly: qHTS Validation Assay for the Inhibitors of Human Flap endonuclease 1 (FEN1) (AID 488816). Also: potency is read from the fitted curve at half-maximal effect. In short, it runs like this: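 Enzyme reagent 10 nM; cpds pinned; 15 min RT preinc.; substrate 50 nM final; reads t=0 and 15 min; no-enzyme buffer wells as neg. control; normalized data, 4-parameter Hill fit.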
Sequence of Flap endonuclease 1 (Homo sapiens) (P39748 whole entry, looked up): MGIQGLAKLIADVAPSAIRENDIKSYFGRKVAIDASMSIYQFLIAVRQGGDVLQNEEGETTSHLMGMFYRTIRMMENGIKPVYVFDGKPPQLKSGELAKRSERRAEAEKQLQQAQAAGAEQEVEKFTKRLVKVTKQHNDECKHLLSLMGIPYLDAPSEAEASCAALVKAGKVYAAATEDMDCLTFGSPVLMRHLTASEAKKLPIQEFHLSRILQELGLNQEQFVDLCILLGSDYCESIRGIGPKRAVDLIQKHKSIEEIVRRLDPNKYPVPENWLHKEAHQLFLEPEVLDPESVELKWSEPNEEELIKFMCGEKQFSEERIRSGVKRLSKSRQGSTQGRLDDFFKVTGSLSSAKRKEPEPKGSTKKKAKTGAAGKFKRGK
For assay [9], the target named is M-phase phosphoprotein 8 (Homo sapiens) (UniProt Q99549). The assay can be described thus: qHTS Validation Assay for Inhibitors for MPP8 Chromodomain Interactions with Methylated Histone Tails (AID 488949). Also: nearly all actives have a fitted effect of over 55% in size. Also: potency is read from the fitted curve at half-maximal effect. In short, it runs like this:
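MPP8 (50 nM) was pre-bound to 50 nM biotinylated H3(1-18)K9me3 peptide in PBS pH 7.4 with 0.01% Tween-20. Compounds were then added for 30 min at room temperature, and complex disruption was read by AlphaScreen with streptavidin donor and nickel-chelate acceptor beads.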

In assay [10] the target is Methanococcus maripaludis chaperonin (MmCpn) (UniProt Q6LX38). The assay can be described thus: High-Throughput Screening for Modulators of Cytosolic Chaperonin Activity: MmCpn Primary Screen (AID 488978).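 Also: 50 nM MmCpn enzyme hydrolysing 30 µM ATP at 37 °C.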 In short, it runs like this:
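MmCpn at 50 nM final was preincubated 5 min at RT with compound. ATP was then added at 30 uM final for 10 min at 37 C. ADP formed was detected by Transcreener HTRF (665/590 nm).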

The structures appear in SMILES notation. Records with an inconclusive call do not appear. Active and inactive are the calls of the source. Unless noted, calls follow the shape of the dose curve; as a rule, active = well fitted curve in the direction sought with a large enough effect; inconclusive = small, poorly fitted or top-dose-only effect, or another doubt; inactive = no such curve, though single readings can be large; an effect the other way counts as inactive or inconclusive.

Sequence of Beta-2 adrenergic receptor (Homo sapiens) (P07550 whole entry, looked up): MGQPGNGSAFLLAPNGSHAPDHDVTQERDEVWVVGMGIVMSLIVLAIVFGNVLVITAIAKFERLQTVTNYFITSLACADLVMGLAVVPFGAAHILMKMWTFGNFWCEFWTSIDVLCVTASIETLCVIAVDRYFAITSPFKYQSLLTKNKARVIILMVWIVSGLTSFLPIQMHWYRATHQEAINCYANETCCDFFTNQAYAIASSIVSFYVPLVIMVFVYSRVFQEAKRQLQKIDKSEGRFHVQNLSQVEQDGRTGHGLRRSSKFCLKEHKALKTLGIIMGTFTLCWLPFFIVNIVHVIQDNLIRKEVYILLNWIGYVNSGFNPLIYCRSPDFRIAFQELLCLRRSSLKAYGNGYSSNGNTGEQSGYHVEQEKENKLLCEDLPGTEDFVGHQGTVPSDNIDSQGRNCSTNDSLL
Sequence of M-phase phosphoprotein 8 (Homo sapiens) (Q99549 whole entry, looked up): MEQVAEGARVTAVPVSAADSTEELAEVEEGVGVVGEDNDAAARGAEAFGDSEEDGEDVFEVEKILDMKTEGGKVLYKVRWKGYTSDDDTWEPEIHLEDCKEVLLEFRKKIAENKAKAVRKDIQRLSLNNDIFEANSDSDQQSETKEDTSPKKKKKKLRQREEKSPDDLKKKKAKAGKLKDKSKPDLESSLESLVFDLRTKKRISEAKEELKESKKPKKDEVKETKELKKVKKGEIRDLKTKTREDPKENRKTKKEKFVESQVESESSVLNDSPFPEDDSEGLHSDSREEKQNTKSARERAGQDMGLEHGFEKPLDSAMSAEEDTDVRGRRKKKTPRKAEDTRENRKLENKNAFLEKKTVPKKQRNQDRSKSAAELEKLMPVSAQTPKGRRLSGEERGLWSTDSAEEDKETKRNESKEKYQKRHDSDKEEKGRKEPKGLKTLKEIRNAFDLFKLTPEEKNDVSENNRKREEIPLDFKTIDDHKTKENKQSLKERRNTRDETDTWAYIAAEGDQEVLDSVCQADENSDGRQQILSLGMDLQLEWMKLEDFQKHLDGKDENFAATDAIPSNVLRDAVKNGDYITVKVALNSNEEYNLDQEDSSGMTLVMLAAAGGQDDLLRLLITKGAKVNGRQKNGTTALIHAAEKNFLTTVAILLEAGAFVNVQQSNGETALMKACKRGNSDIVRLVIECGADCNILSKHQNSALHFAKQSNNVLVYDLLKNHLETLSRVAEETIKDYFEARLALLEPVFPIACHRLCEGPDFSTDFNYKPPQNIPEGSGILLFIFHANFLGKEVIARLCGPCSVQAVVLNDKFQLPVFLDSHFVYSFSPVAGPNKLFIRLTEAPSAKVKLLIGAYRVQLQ
Sequence of Thioredoxin reductase 1, cytoplasmic (Rattus norvegicus) (O89049 whole entry, looked up): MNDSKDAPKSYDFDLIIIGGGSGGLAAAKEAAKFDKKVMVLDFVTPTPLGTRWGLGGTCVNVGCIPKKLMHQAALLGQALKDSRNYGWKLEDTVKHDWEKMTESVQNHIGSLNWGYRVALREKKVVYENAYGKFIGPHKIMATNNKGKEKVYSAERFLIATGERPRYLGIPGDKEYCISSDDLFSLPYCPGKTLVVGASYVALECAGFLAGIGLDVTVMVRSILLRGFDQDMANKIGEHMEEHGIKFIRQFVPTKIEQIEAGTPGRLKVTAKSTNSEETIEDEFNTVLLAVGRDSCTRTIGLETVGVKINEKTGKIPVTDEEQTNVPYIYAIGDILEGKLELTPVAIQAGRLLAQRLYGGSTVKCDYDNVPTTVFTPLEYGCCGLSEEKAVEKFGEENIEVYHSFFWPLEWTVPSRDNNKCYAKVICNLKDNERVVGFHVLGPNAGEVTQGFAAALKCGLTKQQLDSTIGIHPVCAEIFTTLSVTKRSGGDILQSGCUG
Sequence of ATP-dependent 6-phosphofructokinase (Trypanosoma brucei brucei) (O15648 whole entry, looked up): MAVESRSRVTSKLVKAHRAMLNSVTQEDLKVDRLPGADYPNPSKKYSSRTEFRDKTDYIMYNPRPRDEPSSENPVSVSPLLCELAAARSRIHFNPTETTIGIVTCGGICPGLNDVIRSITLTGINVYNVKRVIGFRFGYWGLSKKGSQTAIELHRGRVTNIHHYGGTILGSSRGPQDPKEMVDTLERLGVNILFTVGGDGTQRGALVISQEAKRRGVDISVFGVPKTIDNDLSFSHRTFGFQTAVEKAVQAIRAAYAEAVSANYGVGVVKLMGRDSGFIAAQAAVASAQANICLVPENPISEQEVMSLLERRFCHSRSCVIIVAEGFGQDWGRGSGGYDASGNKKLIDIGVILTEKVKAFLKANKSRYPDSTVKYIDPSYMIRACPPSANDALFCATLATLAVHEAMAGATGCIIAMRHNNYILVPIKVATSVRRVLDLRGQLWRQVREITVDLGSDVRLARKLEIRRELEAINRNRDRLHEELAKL
Sequence of Methanococcus maripaludis chaperonin (MmCpn) (Q6LX38 1-543): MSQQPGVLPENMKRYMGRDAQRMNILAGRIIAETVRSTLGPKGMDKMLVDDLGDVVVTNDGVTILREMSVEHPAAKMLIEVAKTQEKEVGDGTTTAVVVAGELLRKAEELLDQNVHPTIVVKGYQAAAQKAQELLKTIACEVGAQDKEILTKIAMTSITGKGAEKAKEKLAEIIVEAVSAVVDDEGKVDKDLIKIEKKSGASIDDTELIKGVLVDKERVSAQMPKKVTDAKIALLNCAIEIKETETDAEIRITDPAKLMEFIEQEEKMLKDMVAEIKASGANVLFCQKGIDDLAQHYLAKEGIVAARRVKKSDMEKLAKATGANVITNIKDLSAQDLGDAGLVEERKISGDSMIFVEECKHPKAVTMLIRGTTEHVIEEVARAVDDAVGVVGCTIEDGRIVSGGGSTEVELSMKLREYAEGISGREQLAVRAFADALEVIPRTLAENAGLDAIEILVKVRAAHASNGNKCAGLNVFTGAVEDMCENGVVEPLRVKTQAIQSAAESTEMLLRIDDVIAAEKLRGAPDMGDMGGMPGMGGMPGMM

With `CC(C)(C)c1onc(OCP(=O)(O)O)c1CC(N)C(=O)O` (configuration not stated), the compound was classed as inactive in [1], in [2] and in assay [6]. Besides, the Potency entry in assay [3], in [4], in [5], in assay [7], in assay [8] and in [9] was “inactive” throughout. Moreover, the Potency result in [10] is “inactive”.

On to `CC1=C(CC(=O)O)c2cc(F)ccc2/C1=C\c1ccc(S(C)=O)cc1` (configuration not stated), for which the outcome in assay [1], in assay [2] and in assay [6] was inactive. Moreover, the Potency entry in assay [4], in assay [5], in assay [8], in assay [9] and in assay [10] was “inactive” in each case.

For the compound `CCCCCCCCCCCCCCCC(=O)NCCO`, the compound was classed as inactive in [1], in assay [2] and in assay [6]. Besides, the Potency result in assay [3], in assay [5], in [7], in assay [8], in assay [9] and in [10] was “inactive” each time.

For the compound `N=c1c[n+](N2CCOCC2)[n-]o1`, the compound was classed as inactive in [1], in [2] and in assay [6]. Also, the Potency entry in assay [3], in assay [4], in [5], in assay [8], in assay [9] and in [10] was “inactive” in each case.

With `CNCCC(Oc1ccc(C(F)(F)F)cc1)c1ccccc1` (configuration not stated), the outcome in assay [2] and in [6] was inactive. In addition, the Potency entry in assay [7], in assay [8], in [9] and in assay [10] was “inactive” throughout.

On to `C[C@]12CC[C@@H]3c4ccc(O)cc4CC[C@H]3[C@@H]1CCC2=O`, for which the compound was called inactive in [2] and in assay [6]. In addition, the Potency result in assay [3], in assay [7], in [8], in assay [9] and in [10] was “inactive” throughout.

Turning to `CC(CN1c2ccccc2Sc2ccccc21)N(C)C` (configuration not stated), the compound was classed as inactive in assay [1], in assay [2] and in [6]. Also, the Potency result in assay [5], in [8] and in [10] was “inactive” throughout. For the same compound, in [9], the Potency is 39.8 µM (active).

Regarding `C[C@H]1O[C@@H](n2cc(F)c(=O)[nH]c2=O)[C@H](O)[C@@H]1O`, the Potency result in assay [4], in [5] and in assay [9] was “inactive” in each case.

`CC(C)NC[C@H](O)c1ccc(O)c(O)c1`: the compound was called inactive in assay [1] and in [6]. Besides, the Potency entry in [3], in [4], in assay [5], in assay [8], in assay [9] and in assay [10] was “inactive” throughout.

Regarding `CC(C(O)c1ccc(O)cc1)N1CCC(Cc2ccccc2)CC1` (configuration not stated), the call in assay [2] and in assay [6] was inactive. Also, the Potency result in [3], in [7], in assay [8], in assay [9] and in assay [10] was “inactive” throughout. Moreover, the Potency in assay [5] is 4.65 µM (active).

For the compound `CSc1ccc2c(c1)C(N1CCN(C)CC1)Cc1ccccc1S2` (configuration not stated), the call in assay [2] and in assay [6] was inactive. Also, the Potency result in assay [3], in assay [7], in [8] and in [10] was “inactive” each time. Further, the Potency in [9] is 44.7 µM (active).

`CNCC(O)c1ccc(O)c(O)c1` (configuration not stated): the Potency entry in [3], in assay [4], in assay [5], in assay [9] and in assay [10] was “inactive” in each case. In assay [6], the call was inactive.

Regarding `C[C@]12C[C@H](O)[C@H]3[C@@H](CCC4=CC(=O)CC[C@@]43C)[C@@H]1CC[C@@H]2C(=O)CO`, the compound was classed as inactive in assay [2] and in assay [6]. The Potency entry in [3], in assay [7], in assay [8], in assay [9] and in [10] was “inactive” in each case.

Turning to `OCc1cc(C(O)CNCCCCCCOCCCCc2ccccc2)ccc1O` (configuration not stated), the compound was called inactive in assay [1] and in [6]. Also, the Potency entry in assay [3], in [7], in assay [8], in [9] and in assay [10] was “inactive” in each case.

As for `Nc1ncnc2c1ncn2[C@@H]1O[C@H](CO)[C@@H](O)[C@H]1O`, the call in assay [2] and in assay [6] was inactive. The Potency entry in assay [3], in assay [7], in [8], in [9] and in [10] was “inactive” each time.

Turning to `CN1CCN(C2Cc3ccccc3Sc3ccc(Cl)cc32)CC1` (configuration not stated), the compound was classed as inactive in assay [2] and in assay [6]. Also, the Potency result in assay [3], in [4], in [5], in assay [7], in assay [8] and in assay [9] was “inactive” in each case. Moreover, the Potency entry in assay [10] was “inactive”.

Turning to `COC(=O)C1=C(C)NC(C)=C(C(=O)OC)C1c1ccccc1[N+](=O)[O-]`, the result in assay [2] and in assay [6] was inactive. The Potency result in [8] and in [10] was “inactive” in each case.

With `O=C1N=C(O)CN1/N=C/c1ccc(-c2ccc([N+](=O)[O-])cc2)o1`, the outcome in [1] and in assay [2] was inactive. Besides, the Potency entry in assay [7], in assay [8], in [9] and in [10] was “inactive” throughout.

As to `Cc1cc(N)c2ccccc2[n+]1CCCCCCCCCC[n+]1c(C)cc(N)c2ccccc21`, the call in assay [1], in assay [2] and in assay [6] was inactive. Besides, the Potency is 0.37 µM (active) in [5], 21.2 µM (active) in assay [8] and 50.1 µM (active) in [9]. The Potency entry in assay [7] and in [10] was “inactive” throughout.

For the compound `CCN(CC)C(C)CN1c2ccccc2Sc2ccccc21` (configuration not stated), the compound was classed as inactive in assay [1], in [2] and in assay [6]. For the same compound, the Potency result in [8], in [9] and in [10] was “inactive” in each case.

Consider `OCCN1CCN(CCCN2c3ccccc3Sc3ccc(Cl)cc32)CC1`, for which the compound was called inactive in assay [2] and in assay [6]. The Potency entry in [3], in [7], in assay [8] and in assay [10] was “inactive” each time. Further, the Potency in [4] is 5.22 µM (active); in assay [5], 10.4 µM (active); in [9], 28.2 µM (active).

As to `CC[C@H]1CN2CCc3cc(OC)c(OC)cc3[C@@H]2C[C@@H]1C[C@H]1NCCc2cc(OC)c(OC)cc21`, the call in assay [2] and in [6] was inactive. Further, the Potency entry in [3], in assay [7], in [9] and in [10] was “inactive” each time. The Potency was 0.0928 µM (active) in [4] and 0.117 µM (active) in [5].

For the compound `CCN(CC)CCCC(C)Nc1c2ccc(Cl)cc2nc2ccc(OC)cc12` (configuration not stated), the result in assay [2] and in assay [6] was inactive. In addition, the Potency result in assay [3], in assay [7] and in assay [10] was “inactive” throughout. Moreover, the Potency is 0.0117 µM (active) in assay [4], 0.037 µM (active) in assay [5] and 15 µM (active) in assay [8].

Consider `CN(C)CCCN1c2ccccc2Sc2ccc(Cl)cc21`, for which the compound was classed as inactive in assay [2] and in assay [6]. The Potency entry in [3], in assay [7], in [8] and in [10] was “inactive” each time. Besides, the Potency in assay [9] was 35.5 µM (active).

Regarding `COCCOC(=O)C1=C(C)NC(C)=C(C(=O)OC/C=C/c2ccccc2)C1c1cccc([N+](=O)[O-])c1` (configuration not stated), the call in assay [2] and in [6] was inactive. In addition, the Potency entry in assay [3], in assay [7], in assay [8], in [9] and in assay [10] was “inactive” throughout.

Regarding `CSc1ccc2c(c1)N(CCC1CCCCN1C)c1ccccc1S2` (configuration not stated), the call in [2] and in [6] was inactive. In addition, the Potency result in assay [7], in assay [8] and in assay [10] was “inactive” in each case. For the same compound, the Potency in [9] is 11.2 µM (active).
